We go through 60 compounds from PubChem BioAssay AID1259420 (Broad Institute, 2018).

This experiment can be described thus: T. gondii intracellular growth, IFN-gamma absent, dose response, cell-based (AID 1259420).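 Also: host cells were HeLa; final incubation lasted 72 hours.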 Particulars: Toxoplasma gondii growth in host cells, no IFN-gamma.

Values joined by “and” are separate entries in the source; they are usually repeats but may differ in a detail not shown here. Equal entries are not always repeated. Screen size: about 1,000 compounds; about 250 (25%) were called active. Another 31% or so got no clear call; they are omitted. Not all results are given here. Potency and affinity values are given separately. Values without a mark were called inactive. No rule for the calls is given here. Bridge positions count the residues as written; N and C are the ends. Square brackets hold non-standard residues; d marks the D form. Peptide text beside a SMILES is read from it. * marks the point of attachment. ξ: configuration not given here. Heptanoyl(6-Me) = CC(C)CCCCC(=O)*; ξDab = NCCC(N)C(=O)O; ξT = CC(O)C(N)C(=O)O

In the case of `Cc1ccc(S(=O)(=O)N2CC[C@@H]3[C@H](CO)Nc4ccc(-c5cccc(C(=O)N(C)C)c5)cc4[C@@H]32)cc1`, the max activity (at 19.5 µM unless noted) was 15.5%.
Turning to `O=C(C[C@H]1CC[C@@H]2[C@H](COC[C@H](O)CN2C(=O)c2cc(Cl)cc(Cl)c2)O1)N1CCc2ccccc2C1`, for the setting “at 19.5 µM unless noted”, the max activity is 6.12% [at 2.6 µM].
On the same count and under the same terms, then `c1ccc(-c2ccc([C@H]3[C@H]4CNC[C@@H]3N4Cc3cc(-c4ccccc4)on3)cc2)cc1`, with 21.8% [at 21 µM]; and `Cc1ccc(S(=O)(=O)Nc2ccc3c(c2)C(=O)N([C@@H](C)CO)C[C@H](C)[C@H](CN(C)Cc2ccc(C(F)(F)F)cc2)O3)cc1`, with 18.3%.
Still for that read-out and setting: then `COc1ccc(S(=O)(=O)N(C)C[C@H]2Oc3c(NC(=O)c4nc5ccccc5s4)cccc3C(=O)N([C@@H](C)CO)C[C@H]2C)cc1`, with 5.87% [at 5 µM].
For `OC[C@@H]1[C@@H](c2ccc(-c3cccc(F)c3)cc2)[C@@H]2CN(Cc3cncnc3)CCCCN12`, the max activity is, setting by setting: (at 1.2 µM) -7.4%; (at 19.5 µM) 16.1%.
As to `Cc1ccc(CN2CC[C@H]3CO[C@@H](CNC(=O)C4CC4)[C@@H]3C2)cc1`, for the setting “at 19.5 µM unless noted”, the max activity is -26.4% [at 10 µM].
The same measure, in the same setting: then `CC(C)CCCCC(=O)NC(CCN)C(=O)NC(C(=O)NC(CCN)C(=O)NC1CCNC(=O)C(C(C)O)NC(=O)C(CCN)NC(=O)C(CCN)NC(=O)[C@H](CC(C)C)NC(=O)[C@@H](CC(C)C)NC(=O)C(CCN)NC1=O)C(C)O` (stereo partly drawn) ({Heptanoyl(6-Me)}-[ξDab][ξT][ξDab][ξDab][ξDab][dL]L[ξDab][ξDab][ξT]; lactam 4-C), with -5.41% [at 2.6 µM].
Take `O=C(C1CCCCC1)N1[C@@H](CO)[C@@H]2c3ccccc3N(S(=O)(=O)c3ccccc3)C[C@@H]21`: the max activity (at 19.5 µM unless noted) is 7.57%.
Turning to `O=C(NC1CCCC1)N1[C@@H]2CNC[C@H]1C2c1ccc(-c2cccnc2)cc1` (some centres not stated), the max activity (at 19.5 µM unless noted) is -14.9% [at 10 µM].
Take `CN(C)C(=O)c1cccc(-c2ccc3c(c2)[C@H]2[C@H](CCN2C(=O)Cc2ccccc2)[C@@H](CO)N3)c1`: the max activity (at 19.5 µM unless noted) is -6.17% [at 10 µM].
With `CN(C)C(=O)c1cccc(-c2ccc3c(c2)[C@@H]2[C@@H](CCN2C(=O)Cc2ccccc2)[C@H](CO)N3)c1`, the max activity (at 19.5 µM unless noted) is 13.7% [at 21 µM].
For `O=C(Cc1cccnc1)N1CC(=O)N2[C@@H](CO)[C@H](c3ccc(C#CC4CCCCC4)cc3)[C@@H]2C1`, under “at 19.5 µM unless noted”, the max activity was -4.29% [at 10 µM].
On the same count and under the same terms, with `CC(C)NC(=O)N1CC(=O)N2[C@H](C1)[C@@H](c1ccc(/C=C/c3ccccc3)cc1)[C@@H]2CO` the figure was 11.9% [at 5 µM]; with `CN(C)C(=O)c1cc2c(nc1NCC1CC1)CCN(Cc1ccccn1)CC2`, -6.11% [at 10 µM]; with `CC(C)CN(C[C@@H](O)[C@H](Cc1ccccc1)NC(=O)O[C@H]1CO[C@H]2OCC[C@H]21)S(=O)(=O)c1ccc(N)cc1`, 6.05% [at 1.2 µM].
`O=C(C1CC1)N1C[C@@H]2N[C@H](C1)C2c1ccc(/C=C/c2ccccc2)cc1` (some centres not stated): the max activity (at 19.5 µM unless noted) is 27.3%.
Consider `COc1ccccc1-c1ccc(C2[C@@H]3CN(C(=O)c4ccncc4)C[C@H]2N3)cc1` (some centres not stated), for which the max activity (at 19.5 µM unless noted) was -11% [at 5 µM].
With `COc1ccc(-c2ccc(C3[C@@H]4CN(C(=O)c5cnccn5)C[C@H]3N4)cc2)cc1` (some centres not stated), the max activity (at 19.5 µM unless noted) is 19.9%.
In the case of `Cc1csc([C@H]2C[C@H]3CCN(C(=O)c4cnccn4)C[C@@H]3O2)n1`, the max activity (at 19.5 µM unless noted) was -12.1%.
Still for that read-out and setting: then `CC(C)CNC(=O)c1cc(-c2ccn(CC3CC3)n2)n2ccccc12`, with 21.6%; and `Cc1ccc(S(=O)(=O)N2CCC3(CC2)OC(C(=O)N(C)C)Cn2ccnc23)cc1` (configuration not stated), with -17%.
On the same count and under the same terms, with `CN(C)C(=O)CN1C[C@@H]2CCN(C(=O)Nc3ccccc3Cl)CC[C@H]2S1(=O)=O` the figure was 7.52% [at 2.6 µM]; with `O=C(NC1CCCC1)N1CC[C@H]2CN(Cc3cccc(Cl)c3)S(=O)(=O)[C@@H]2CC1`, -17.4%; with `CC(C)n1c(C(=O)N2CCN(c3ccncc3)CC2)cc2c1c1ccccc1n2C`, 37.4%.
For the compound `COc1ccccc1C#Cc1ccc([C@@H]2[C@H](CO)N3CCCCN(C(=O)C4CCC4)C[C@@H]23)cc1`, the max activity (at 19.5 µM unless noted) was 17.3%.
Same read-out and setting: with `CS(=O)(=O)N1CCO[C@@H]2CN(C(=O)Cc3ccccn3)CC[C@H]2C1` the figure was -18.9% [at 1.2 µM]; with `Cn1c([N+](=O)[O-])cnc1COC(N)=O`, -13.4% [at 0.6 µM].
On to `N#C[C@H]1N[C@@H](CO)[C@@H]1c1ccc(C#CC2CCCCC2)cc1`, for which the max activity (at 19.5 µM unless noted) was 28% [at 21 µM].
In the case of `C=CC[C@@H]1CC=C[C@@H](C)N1C(=O)CCn1c(C)cc(C)nc1=O`, the max activity was 10.8% (at 0.16 µM) and -10.5% (at 10 µM).
Turning to `Oc1[nH]c2ccccc2c1N=Nc1nc(Nc2ccccc2)nc(N2CCOCC2)n1`, the max activity (at 19.5 µM unless noted) is -17.4% [at 5 µM].
The same measure, in the same setting: with `COc1cccc(-c2ccc3c(c2)[C@H]2[C@H](CCN2S(=O)(=O)c2ccccc2F)[C@H](CO)N3)c1` the figure was 10%; with `O=C(c1cnccn1)N1CC(=O)N2[C@H](C1)[C@H](c1ccc(/C=C/c3ccccc3)cc1)[C@@H]2CO`, 11.5% [at 0.16 µM]; with `O=S1(=O)c2ccccc2OCC2(CCN(Cc3ccc(F)cc3)CC2)CN1CC1CC1`, 28.5%.
The same measure, in the same setting: then `COCC#Cc1ccc([C@H]2[C@H](CO)N3CCCCN(C(=O)NC4CCCC4)C[C@@H]23)cc1`, with -13.1% [at 10 µM].
On the same count and under the same terms, with `O=C(Nc1ccc2c(c1)OCO2)N1C[C@@H]2N[C@H](C1)C2c1ccc(C=Cc2ccccc2)cc1` (some centres not stated) the figure was 38% [at 10 µM].
With `CN1C(=O)c2cc(NC(=O)c3cccc(F)c3)ccc2OC[C@H]2O[C@@H](CC(=O)NCC3CCCCC3)CC[C@@H]21`, the max activity (at 19.5 µM unless noted) was -18% [at 2.6 µM].
As to `CN1C(=O)c2cc(NC(=O)c3cccc(F)c3)ccc2OC[C@H]2O[C@@H](CC(=O)NCC3CCCCC3)CC[C@H]21`, the max activity (at 0.16 µM) is 4.44%, the max activity (at 5 µM) was -19.3% and the max activity (at 19.5 µM) is -5.09%.
`CN1C(=O)c2cc(NC(=O)c3cccc(F)c3)ccc2OC[C@@H]2O[C@H](CC(=O)NCC3CCCCC3)CC[C@@H]21`: the max activity (at 19.5 µM unless noted) was -23.6% [at 10 µM].
On the same count and under the same terms, with `COc1cccc(C(=O)Nc2ccc3c(c2)C(=O)N(C)[C@H]2CC[C@@H](CC(=O)N[C@@H](C)c4ccccc4)O[C@H]2CO3)c1` the figure was 8.03% [at 0.3 µM]; with `CN1C(=O)c2cc(NC(=O)c3cccc(F)c3)ccc2OC[C@@H]2O[C@@H](CC(=O)NCC3CCCCC3)CC[C@@H]21`, -20.9% [at 2.6 µM].
On the same count and under the same terms, with `CC(C)c1cccc(NC(=O)C[C@H]2CC[C@H]3[C@@H](COc4ccc(NS(=O)(=O)c5ccccc5Cl)cc4C(=O)N3C)O2)c1` the figure was -22.8% [at 10 µM]; with `Cc1ccccc1S(=O)(=O)N1CCCCN2[C@H](CO)[C@H](c3ccc(C#CCN(C)C)cc3)[C@@H]2C1`, -9.35% [at 10 µM].
Take `Cc1ccccc1-c1ccc(C2[C@@H]3CN(C(=O)C4CCOCC4)C[C@H]2N3)cc1` (some centres not stated): the max activity is -10.3% (at 0.6 µM) and -5.78% (at 5 µM).
Take `C1=C(c2ccccc2)CC(c2ccccc2)=NN=C1c1ccccc1`: the max activity (at 19.5 µM unless noted) is -9.17% [at 10 µM].
Same read-out and setting: then `COc1cccc(S(=O)(=O)N2CCCCN3[C@@H](CO)[C@H](c4ccc(C#CCC(C)C)cc4)[C@@H]3C2)c1`, with -27.2% [at 0.3 µM]; and `COc1cccc(S(=O)(=O)N2CCCCN3[C@H](C2)[C@@H](c2ccc(C#CCC(C)C)cc2)[C@@H]3CO)c1`, with -34.5% and -29.4%.
Still for that read-out and setting: then `O=S(=O)(c1ccccc1)N1CCCCN2[C@H](CO)[C@@H](c3ccc(C#CC4CCCC4)cc3)[C@@H]2C1`, with 39.2%; and `O=S(=O)(c1ccccc1)N1CCCCN2[C@H](C1)[C@@H](c1ccc(C#CC3CCCC3)cc1)[C@@H]2CO`, with 22.5%.
In the case of `COc1cccc(S(=O)(=O)N2CCCCN3[C@H](CO)[C@H](c4ccc(C#CCC(C)C)cc4)[C@@H]3C2)c1`, the max activity reads like this: (at 0.038 µM) -25.2%; (at 19.5 µM) -36.4%.
For the compound `COc1cccc(S(=O)(=O)N2CCCCN3[C@H](CO)[C@@H](c4ccc(C#CCC(C)C)cc4)[C@@H]3C2)c1`, the max activity (at 19.5 µM unless noted) is -24.9% [at 0.038 µM].
For `O=S(=O)(c1ccccc1)N1CCCCN2[C@@H](CO)[C@@H](c3ccc(C#CC4CCCC4)cc3)[C@@H]2C1`, where the note is “at 19.5 µM unless noted”, the max activity is 18.8% [at 10 µM].
The same measure, in the same setting: then `CNCCCC12CCC(c3ccccc31)c1ccccc12`, with 17.3%.
Turning to `CCC(=O)N1CC(=O)N2[C@H](C1)[C@H](c1ccc(C#CCC(C)C)cc1)[C@@H]2CO`, the max activity (at 19.5 µM unless noted) is -9.55% [at 5 µM].
The same measure, in the same setting: then `O=C(NC1CCCC1)N1CC(=O)N2[C@H](CO)[C@H](c3ccc(C4=CCCCC4)cc3)[C@@H]2C1`, with 10.5% [at 0.6 µM]; and `CS(=O)(=O)N1CC(=O)N2[C@H](CO)[C@@H](c3ccc(C#CCC4CCCC4)cc3)[C@H]2C1`, with 17.7% [at 21 µM]; and `COC(=O)C[C@H]1CC[C@@H]2[C@@H](COc3ccc(NC(=O)Nc4cccc(C#N)c4)cc3C(=O)N2C)O1`, with 32.3% and 6.8%.
Still for that read-out and setting: with `CC=Cc1ccc2n(c1=O)C[C@H]1[C@H](CO)[C@@H](C(=O)Nc3ccc(-c4ccccc4)cc3)[C@@H]2N1C(=O)CC` (mixture of isomers) the figure was -8.34%; with `CC(=O)NC1=NN(C(C)=O)C(C)(c2ccccc2)S1` (configuration not stated), 5.61% [at 0.16 µM].
As to `COc1ccccc1C#Cc1ccc([C@H]2[C@H](CO)N3CCCCN(C(=O)C4CCC4)C[C@@H]23)cc1`, the max activity is 11.5% (at 10 µM) and -7.69% (at 19.5 µM).
